These molecules were tested on E18 rat cortical neuron-glia co-culture (assay: myelination (MBP fiber length per Olig2+ nucleus), % of 1 µM DAPT response (DMSO = 0) (% of DAPT); higher = more myelination, active = 50 or more). Settings: 5 µM; treatment time: 8 days (DIV5-DIV13).
Summary of the method: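 Myelination, expressed as continuous straight MBP fiber length per Olig2+ nucleus, was normalised to 0.1 % DMSO as 0 and a 1 µM positive control as 100. The cultures were primary E18 rat cortical co-cultures dissociated with papain and plated at 20,000 cells/well on poly-d-lysine/laminin-coated 96-well plates. They received library compounds at 1 or 5 µM in myelination medium between DIV5 and DIV13. Analysis covered four 10X fields per well in duplicate wells after 4 % paraformaldehyde fixation and immunostaining for MBP and Olig2 with DAPI.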

Structure (SMILES) | myelination
C#C[C@]1(O)CC[C@H]2[C@@H]3CCc4cc(O)ccc4[C@H]3CC[C@@]21C [Ethinyl Estradiol] | 159
NCCc1ccc(O)c(O)c1 [Dopamine] | 0.308 (inactive)
C[C@H](CS)C(=O)N1CCC[C@H]1C(=O)O [Captopril] | -9.32 (inactive)

Source: the supplement of paper PMC4840960
